# Screening data as filed in PubChem.
# GALK inh = inhibitors of human galactokinase; P51570; hit rate 0.007% among 270,000; Purified GALK, Kinase-Glo residual ATP luminescence; Potency, µM (titrated, usually from 57.5 µM), inactives show top-dose activity change, negative = inhibition, hits mostly inhibitors; also: % is scaled to controls: 0 for no effect and ±100 for the full control effect
# Target sequence (P51570 whole entry, looked up): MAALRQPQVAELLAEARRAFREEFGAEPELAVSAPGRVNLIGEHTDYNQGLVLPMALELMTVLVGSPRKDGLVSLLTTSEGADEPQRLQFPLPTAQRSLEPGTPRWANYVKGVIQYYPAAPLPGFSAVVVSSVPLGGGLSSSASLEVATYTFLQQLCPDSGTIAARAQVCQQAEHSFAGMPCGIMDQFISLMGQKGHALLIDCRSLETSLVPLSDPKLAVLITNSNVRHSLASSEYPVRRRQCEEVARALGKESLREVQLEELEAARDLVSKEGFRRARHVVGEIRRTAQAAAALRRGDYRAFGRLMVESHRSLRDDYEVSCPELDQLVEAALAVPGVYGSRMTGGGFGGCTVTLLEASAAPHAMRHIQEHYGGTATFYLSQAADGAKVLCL
#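 The enzyme phosphorylates galactose (100 uM) using ATP (35 uM); inhibition is detected as higher residual ATP, quantified by bioluminescence after 1 h reaction at room temperature, pH 8.0.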
# TrxR1 inh = blocks rat thioredoxin reductase 1; Potency, µM (highest dose often 114 µM), for the others: at the highest dose activity change, negative = inhibition, hits mostly inhibitors; O89049; hit rate 1% among 390,000; recombinant rTrxR1, NADPH fluorescence consumption, selenite substrate; AID 588453; also: % is scaled to controls: 0 for no effect and ±100 for the full control effect; nearly all actives have a fitted effect of over 65% in size
#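 Rat TrxR1 (90 nM in the dispensed reagent) was pre-reduced with 400 uM NADPH for 5 min at room temperature, then incubated with compound for 15 min. After 400 uM selenite was added, NADPH fluorescence (Ex 340/Em 450 nm) was followed for 8 min.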
# A549 tox = kills or reduces viability of A549 cells in Nrf2 counter-screen. A549 ARE-Fluc cells, CellTiter-Fluor viability, 18-24 h. hit rate 0.16% among 390,000. Potency, µM (series often up to 46 µM), for inactives: at the highest dose activity change, negative = cytotoxicity, most hits filed as inhibitors; also: % is scaled to controls: 0 for no effect and ±100 for the full control effect
#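 A549 ARE-Fluc cells in 5% FBS OPTI-MEM, 5000 cells/well, rested 2 h then exposed to compounds in concentration-response for 18-24 h at 37 °C. Viability by CellTiter-Fluor fluorescence (Ex 405/Em 525) after 30 min; luciferase luminescence (BugLite, 15 min, RT) read afterwards.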
# Nrf2 inh = blocks Nrf2 signaling | A549 ARE-Fluc reporter, luciferase luminescence, 18-24 h | Potency, µM (titrated, usually from 46 µM), inactives show at the highest dose activity change, negative = inhibition, most hits filed as inhibitors | hit rate 2.1% among 360,000 | AID 504444; also: % is scaled to controls: 0 for no effect and ±100 for the full control effect; nearly all actives have a fitted effect of over 60% in size
#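 Reporter: ARE-Fluc in A549. Exposure: 18-24 h, 37 °C, 5% CO2, 5% FBS OPTI-MEM. Readouts: fluorescent cytotoxicity (CellTiter-Fluor), then luminescent Nrf2 signal after BugLite.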
# TrxR1 substrate = substrates of rat thioredoxin reductase 1. O89049. purified TrxR1 substrate turnover, NADPH consumption readout. Potency, µM (titrated, usually from 114 µM), for the others: at the highest dose activity change, negative = substrate turnover. hit rate 0.01% among 390,000. AID 588456; also: % is scaled to controls: 0 for no effect and ±100 for the full control effect; nearly all actives have a fitted effect of over 50% in size
#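 Rat TrxR1, dispensed at 90 nM, was prereduced with 400 uM NADPH (final) for 5 min at ~22 deg C, then incubated with compound 15 min before 400 uM selenite. A first-read NADPH fluorescence drop versus no-compound background flagged substrates.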
# Nrf2 ARE act = activators of Nrf2 (ARE) signaling; hit rate 0.31% among 410,000; AREc32 ARE-luciferase reporter (MCF7-derived line), luminescence, 24 h; Potency, µM (series often up to 46.1 µM), without a hit: at the top dose activation, actives largely listed as activators; AID 624171; also: % of control where 0% means no effect; nearly all actives have a fitted effect of over 65% in size
#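 Luminescent ARE reporter assay in AREc32_Fluc cells: overnight plating at 37 deg C, 24 hr compound incubation, Steady-Glo added, 30 min RT before reading.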
# Numbers without * were called inactive; ? = inconclusive; nt = no result shown; [ ] = dose if it differs, or a comment. Rows were chosen to be rich in hits. Some 3% of all compounds tested hit in one or more screens of this group. Calls follow the shape of the dose curve; as a rule, active = well fitted curve in the direction sought with a large enough effect; inconclusive = small, poorly fitted or top-dose-only effect, or another doubt; inactive = no such curve, though single readings can be large; an effect the other way counts as inactive or inconclusive. Potency is read from the fitted curve at half-maximal effect.
SMILES,GALK inh,TrxR1 inh,A549 tox,Nrf2 inh,TrxR1 substrate,Nrf2 ARE act
COc1cc(-c2nc3nc(C)cc(C)n3c2Nc2ccc(Cl)cc2)ccc1O,nt,-2%,2%,?,0%,3%
CCCCn1c(SCc2ccc(C(=O)OC)o2)nc2cc(S(N)(=O)=O)ccc21,1%,?,-9%,16µM*,1%,3%
CC(C)(C)C1CCc2c(sc3nc(-c4cc5cc(Br)ccc5oc4=O)[nH]c(=O)c23)C1 (configuration not stated),nt,66%,11%,?,31%,0%
CC(=O)Nc1cccc(-c2nnc(SCC(=O)c3cc([N+](=O)[O-])ccc3Br)o2)c1,nt,-12%,-17%,-5%,-6%,?
COc1cccc(CN(C)CC(=O)Nc2ccccc2C(=O)Nc2ccccc2)c1OC,-1%,5%[57.1 µM],?,23µM*,2%[57.1 µM],3%
O=C(CNC1=NCCS1)c1c[nH]c2ccccc12,nt,1%,nt,nt,-1%,nt
COC(=O)c1cc2c(=O)c3ccccc3oc2nc1C,-2%,17%[57.1 µM],0%,?,7%[57.1 µM],7.9µM*
COc1ccc(S(=O)(=O)Cc2ccc(C(=O)O)o2)cc1,0%,-13%,-15%,-6%,6%,-1%
CCC(=O)OC1(C(=O)CCl)[C@@H](C)C[C@H]2[C@@H]3CCC4=CC(=O)C=C[C@]4(C)[C@@]3(F)[C@@H](O)C[C@@]21C (some centres not stated),nt,14%,-17%,?,-4%,-1%
CC(=O)c1ccc(N2CCN(C(=O)CCS(=O)(=O)c3ccc4c(c3)oc(=O)n4C)CC2)cc1,nt,15%,5%,9%,-3%,0%
CC1(C)Cc2noc(N)c2C(C)(C)N1O,-2%,1.6µM*,-3%,5%,4%,0%
Cc1ccc(-c2nc(C)c(CCNC(=O)c3cccs3)s2)cc1,nt,-2%[57.1 µM],4%,nt,-3%[57.1 µM],6%
COC(=O)/C=C/c1ccc2c(c1)S(=O)(=O)N(Cc1ccc(OC)cc1)[C@H]2CC(=O)OC,nt,13%[57.1 µM],-5%,9%,8%,18µM*
COc1ccc(-c2cc(C(=O)Nc3cc(C)n(Cc4ccc(Cl)cc4)n3)no2)cc1OC,1%,5%[57.1 µM],-28%,4.1µM*,16%[57.1 µM],0%
C=CCn1cnc2c(nnn2-c2ccc(C)c(Cl)c2)c1=O,-4%,29%[57.1 µM],6%,9%,4%[57.1 µM],4%
N/C(=N\OC(=O)c1ccc2ccccc2c1)c1ccccn1,17%,17%,2%,?,6%,0%
C=CCNC(=S)N/N=C(\C)c1ccccn1,1%,-11%,?,0.58µM*,12%,?
N#CC1=C(SCC(=O)NC23CC4CC(CC(C4)C2)C3)NC(=O)C(C#N)C12CCCCC2 (configuration not stated),-5%,-1%,?,15µM*,0%,1%
Cc1cc(Cl)ccc1OCC(=O)Nc1ccncc1,1%,30%,-1%,23µM*,7%,-1%
COc1ccc(-c2cc(N)n(S(=O)(=O)c3ccc(F)cc3)n2)cc1OC,1%,17%,-5%,16µM*,-2%,0%
CC(C)(C)OC(=O)N1CC=C2C(C#N)=C(N)C(C#N)(C#N)[C@H](c3cccnc3)[C@H]2C1,0%,40µM*,-15%,-18%,18%,5%
Cc1ccc(NC(=O)CSc2ccccc2NC(=O)c2ccccc2Cl)cc1Cl,1%,-5%,?,26µM*,-7%,2%
